Sampled rows, rich in hits. Any-hit rate of the full collection: about 10%.
NIH3T3 tox: NIH 3T3 cell cytotoxicity; NIH 3T3 viability, CellTiter-Glo ATP luminescence, 48-72 h; Potency, µM (doses to about 96.7 µM), for inactives: top-dose activity change, negative = cytotoxicity, hits mostly inhibitors; hit rate 4.3% among 94,000; AID 1345082; note: % is set by controls: 0 for no effect and ±100 for the full control effect; nearly all actives have a fitted effect of over 55% in size
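Cytotoxicity was measured by CellTiter-Glo ATP luminescence after 48 or 72 h compound exposure at 37 °C. Mouse NIH 3T3 fibroblasts were seeded at 400 cells/well and dosed by 23 nL pin transfer.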
HEK293 tox: kills HEK 293 cells. HEK 293 viability, ATP luminescence (CellTiter-Glo), 48-72 h. Potency, µM (doses to about 115 µM), inactives show at the highest dose activity change, negative = cytotoxicity, most hits filed as inhibitors. hit rate 6.6% among 94,000. AID 1345083; note: % is set by controls: 0 for no effect and ±100 for the full control effect; nearly all actives have a fitted effect of over 60% in size
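Cytotoxicity was scored by loss of ATP-coupled luminescence (CellTiter-Glo) in HEK 293 cells. Compound treatment ran 48 or 72 hr at 37 degree Celsius, 5% CO2, 95% humidity.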
FLuc inh: blocks purified firefly luciferase enzyme activity. P08659. hit rate 2.5% among 76,000. AID 1347043. Potency, µM (highest dose often 115 µM), usual class: inhibitors. purified P. pyralis luciferase, luminescence, biochemical; note: % is set by controls: 0 for no effect and ±100 for the full control effect; nearly all actives have a fitted effect of over 65% in size
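Biochemical qHTS: compound (6-point titration) added to 10uM D-luciferin plus 10uM ATP in Tris acetate pH 7.5 buffer with Mg, Tween-20 and BSA, then purified enzyme at 10nM; light output imaged.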
GPT2 inh: blocks human glutamate pyruvate transaminase 2; Q8TD30; Recombinant GPT2, coupled pyruvate oxidase/HRP Amplex Red fluorescence; Potency, µM (top dose mostly 57.7 µM), for inactives: at the highest dose activity change, negative = inhibition, most hits filed as inhibitors; hit rate 0.25% among 100,000; note: % is set by controls: 0 for no effect and ±100 for the full control effect; nearly all actives have a fitted effect of over 60% in size
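GPT2 10ng/uL, a-KG 250uM, L-Ala 2mM, HEPES pH7.5 + 0.0001% Tween; 30 min RT. Then Amplex mix (PO/HRP/ThPP), 30 min RT dark, fluorescence. AOA 50uM used as positive control.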
hNpr1 antagonist: blocks ANP-stimulated signaling of human Npr1 receptor | HEK293 hNpr1 GloSensor cGMP, ANP-stimulated luminescence | Potency, µM (titrated, usually from 46.3 µM), without a hit: at the top dose activity change, negative = inhibition, usual class: inhibitors | hit rate 1.6% among 76,000; calls by dose curve; note: % is set by controls: 0 for no effect and ±100 for the full control effect; nearly all actives have a fitted effect of over 60% in size
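HEK293 cells stably expressing human Npr1 and cGMP GloSensor pGS-40F, loaded 2 h with 2% GloSensor reagent, given compound 30 min at room temperature. Luminescence read before and 20 min after 0.1 nM hNppA.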
Npr1 antag conf: confirmation of human Npr1 natriuretic peptide receptor antagonists. shares compounds with hNpr1 antagonist. HEK293 hNpr1 cGMP GloSensor luminescence, ANP-stimulated. Potency, µM (series often up to 57.6 µM), without a hit: at the top dose activity change, negative = inhibition, most hits filed as inhibitors. hit rate 76% among 1,400; calls by dose curve; note: nearly all actives have a fitted effect of over 70% in size
NPR2 antag: hNpr2 antagonism, selectivity versus Npr1. Potency, µM (doses to about 57.6 µM), for the others: top-dose activity change, negative = inhibition, usual class: inhibitors. hit rate 67% among 1,400. AID 1347046. HEK293 hNpr2 GloSensor cGMP luminescence, CNP-stimulated. shares compounds with hNpr1 antagonist; calls by dose curve; note: nearly all actives have a fitted effect of over 70% in size
Target sequence (P20594 whole entry, looked up): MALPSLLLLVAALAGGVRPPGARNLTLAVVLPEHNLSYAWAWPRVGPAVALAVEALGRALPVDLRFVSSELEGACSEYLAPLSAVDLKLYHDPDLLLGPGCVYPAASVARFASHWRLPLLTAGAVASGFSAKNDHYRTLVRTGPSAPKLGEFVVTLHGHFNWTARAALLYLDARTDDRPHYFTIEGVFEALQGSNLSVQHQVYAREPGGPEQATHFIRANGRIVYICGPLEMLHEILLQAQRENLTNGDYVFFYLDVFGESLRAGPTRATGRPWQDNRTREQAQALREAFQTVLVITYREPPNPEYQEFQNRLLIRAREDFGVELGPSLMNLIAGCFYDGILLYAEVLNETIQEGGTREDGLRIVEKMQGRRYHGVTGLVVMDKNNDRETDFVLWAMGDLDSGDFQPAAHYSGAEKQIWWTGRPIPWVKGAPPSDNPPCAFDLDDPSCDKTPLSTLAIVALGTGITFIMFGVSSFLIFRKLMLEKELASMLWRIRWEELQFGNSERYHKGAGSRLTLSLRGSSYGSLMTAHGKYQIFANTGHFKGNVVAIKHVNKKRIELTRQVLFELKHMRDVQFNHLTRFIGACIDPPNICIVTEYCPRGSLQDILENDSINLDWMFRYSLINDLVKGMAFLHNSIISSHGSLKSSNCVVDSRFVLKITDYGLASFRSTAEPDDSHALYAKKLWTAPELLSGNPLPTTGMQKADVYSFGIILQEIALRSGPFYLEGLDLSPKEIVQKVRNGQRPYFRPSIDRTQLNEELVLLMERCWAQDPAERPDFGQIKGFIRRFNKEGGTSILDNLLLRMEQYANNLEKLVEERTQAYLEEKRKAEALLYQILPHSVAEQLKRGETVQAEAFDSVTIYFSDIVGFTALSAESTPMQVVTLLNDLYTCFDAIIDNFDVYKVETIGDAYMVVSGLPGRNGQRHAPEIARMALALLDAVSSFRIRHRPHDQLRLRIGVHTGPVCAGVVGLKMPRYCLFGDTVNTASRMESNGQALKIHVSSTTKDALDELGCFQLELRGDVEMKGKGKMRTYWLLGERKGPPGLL
FLuc counter: inhibits firefly luciferase, false Npr1 antagonist flag | Potency, µM (doses to about 57.6 µM), for inactives: at the top dose activity change, negative = inhibition, most hits filed as inhibitors | hit rate 0.7% among 1,400 | purified FLuc enzyme, luminescence, Km substrate | AID 1347047 | shares compounds with hNpr1 antagonist; note: 0% is about no effect
GloSensor cGMP: counter-screen for Npr1 antagonists: GloSensor control cell line; shares compounds with hNpr1 antagonist; HEK293 GloSensor cGMP, SNP-stimulated, luminescence; Potency, µM (doses to about 57.6 µM), for inactives: at the top dose activity change, negative = inhibition, most hits filed as inhibitors; hit rate 69% among 1,400; AID 1347051; calls by dose curve; note: % is set by controls: 0 for no effect and ±100 for the full control effect; nearly all actives have a fitted effect of over 70% in size
Numbers without * were called inactive; [ ] = remark or other dose. Unless noted, calls come from the whole dose curve; as a rule, active = well fitted curve in the direction sought with a large enough effect; inconclusive = small, poorly fitted or top-dose-only effect, or another doubt; inactive = no such curve, though single readings can be large; an effect the other way counts as inactive or inconclusive. Potency is the fitted concentration of half-maximal effect.

Cc1ccccc1CN1Cc2nc(OCc3cccnc3)ccc2OCC1=O was read as NIH3T3 tox inconclusive, HEK293 tox inconclusive, FLuc inh inactive, GPT2 inh -12.1%[88.5 µM] and hNpr1 antagonist inconclusive.
`Cc1sc2cc(C(=O)N3CCCC3)[nH]c2c1CN1CCCCC1` gave NIH3T3 tox 4.4%, HEK293 tox -4.1%, FLuc inh inactive, GPT2 inh 4.6% and hNpr1 antagonist -0.4%.
For O=C(NCc1cccs1)c1cn2cc(-c3ccc(F)cc3)sc2n1 the results were NIH3T3 tox inconclusive, HEK293 tox inconclusive and GPT2 inh inactive.
`CC(C)c1nc(-c2ccc(OC3CCN(C(=O)c4n[nH]c5ccccc45)C3)cc2)no1` (configuration not stated) gave NIH3T3 tox inconclusive, HEK293 tox 28.2µM*, FLuc inh inactive, GPT2 inh 0.1%, hNpr1 antagonist 15.8µM*, Npr1 antag conf 24.3µM*, NPR2 antag 24.3µM*, FLuc counter -0.1% and GloSensor cGMP 19.3µM*.
`Cc1ccccc1CN1CC[C@@H]2OCC(=O)N(C(C)C)[C@H]2CC1` gave NIH3T3 tox -23.8%[138 µM], HEK293 tox inconclusive, FLuc inh inactive, GPT2 inh -11.3%[88.5 µM], hNpr1 antagonist 7.94µM*, Npr1 antag conf 7.89µM*, NPR2 antag 12.5µM*, FLuc counter 3.0%[86.2 µM] and GloSensor cGMP 6.27µM*.
Screening O=C(Cc1ccc(F)cc1)N1CCC(C(=O)N2CCC(N3CCCC3=O)CC2)CC1 returned NIH3T3 tox inactive, HEK293 tox -0.3% and GPT2 inh 1.1%.
CCCS(=O)(=O)N1CCC(N2CC(OCC3CC3)C23CCCCC3)CC1 (configuration not stated) was read as NIH3T3 tox inconclusive, HEK293 tox -2.9% and GPT2 inh -11.9%.
`Cc1nc(N2CCC(NC(=O)Cc3ccccc3Cl)CC2)cc(C(F)(F)F)n1` gave NIH3T3 tox inconclusive, HEK293 tox inconclusive, FLuc inh inactive, GPT2 inh -0.4%, hNpr1 antagonist 10µM*, Npr1 antag conf 19.3µM*, NPR2 antag 17.2µM*, FLuc counter 1.8% and GloSensor cGMP 10.9µM*.
`Cc1nn2c(c1-c1ccccc1OCc1ccccc1)N(C(=O)COc1ccccc1)CCC2` gave NIH3T3 tox 11.2µM*, HEK293 tox 39.8µM*, FLuc inh inactive, GPT2 inh 0.2%, hNpr1 antagonist inconclusive, Npr1 antag conf 17.2µM*, NPR2 antag 12.2µM*, FLuc counter -0.7% and GloSensor cGMP -21.2%.
COc1ccc(-c2noc(-c3cccn3CC(=O)NC3CCCCC3)n2)cc1F was read as NIH3T3 tox 2.7%, HEK293 tox -25.8%, FLuc inh inactive, GPT2 inh 3.2% and hNpr1 antagonist -9.2%.
Cc1cc(N2CCN(Cc3ccccc3)CC(O)C2)nc(N)n1 (configuration not stated) was read as NIH3T3 tox -17.4%, HEK293 tox -20.4%, FLuc inh inactive, GPT2 inh 1.5% and hNpr1 antagonist 1.3%.
`COc1ccc(CCC(=O)N2CCC[C@H]2c2nc(-c3ccccc3Cl)no2)cc1` gave NIH3T3 tox inconclusive, HEK293 tox inconclusive, FLuc inh inactive, GPT2 inh inactive, hNpr1 antagonist 12.6µM*, Npr1 antag conf 24.3µM*, NPR2 antag inconclusive, FLuc counter -5.6% and GloSensor cGMP 27.3µM*.
For CCc1nccn1CC(=O)NC(C)c1cnn(-c2ccccc2C)c1C (configuration not stated) the results were NIH3T3 tox inconclusive, HEK293 tox inconclusive, FLuc inh inactive, GPT2 inh -21.9%, hNpr1 antagonist 11.2µM*, Npr1 antag conf inconclusive, NPR2 antag inconclusive, FLuc counter -1.8% and GloSensor cGMP inconclusive.
Screening O=C(Cc1cccc(Cl)c1)N1CCCC(C(=O)N2CCC(N3CCOCC3=O)CC2)C1 (configuration not stated) returned NIH3T3 tox -8.0%, HEK293 tox -0.1% and GPT2 inh inactive.
Screening COc1ccc(CCNC(=O)c2cc3c(=O)[nH]c(C)cn3n2)cc1OC returned NIH3T3 tox -13.3%, HEK293 tox 0.7%, FLuc inh inactive, GPT2 inh inactive and hNpr1 antagonist 7.1%.
Screening O=C(C1CCCCC1)N1CC(N(Cc2ccccn2)C(=O)Nc2ccccc2)C1 returned NIH3T3 tox -19.5%, HEK293 tox -1.5% and GPT2 inh inactive.
`O=C1CCN(S(=O)(=O)c2ccccc2)CCCN(Cc2cccc(F)c2)CCN1` gave NIH3T3 tox -29.5%, HEK293 tox -23.4%, FLuc inh inactive, GPT2 inh inconclusive and hNpr1 antagonist -1.7%.
`Cc1noc(C)c1-c1cc2c(c(-c3ccc(F)c(Cl)c3)c1)C(=O)N(C)C2` gave NIH3T3 tox inconclusive, HEK293 tox inconclusive, FLuc inh inactive, GPT2 inh -8.3%[88.5 µM], hNpr1 antagonist 8.91µM*, Npr1 antag conf 15.7µM*, NPR2 antag 8.86µM*, FLuc counter -0.8%[86.2 µM] and GloSensor cGMP 7.89µM*.
For Cc1ccc(NC(=O)C2CCN(c3cc(C(F)(F)F)ncn3)CC2)c(C)c1 the results were NIH3T3 tox -17.1%, HEK293 tox inconclusive, FLuc inh inactive, GPT2 inh inactive and hNpr1 antagonist inconclusive.
For O=C1CCC2(CCN(c3nc4ccccc4s3)CC2)CN1Cc1cccnc1 the results were NIH3T3 tox -25.4%, HEK293 tox inconclusive, FLuc inh inactive, GPT2 inh -26.0%, hNpr1 antagonist 12.6µM*, Npr1 antag conf 17.2µM*, NPR2 antag 19.3µM*, FLuc counter -4.8% and GloSensor cGMP 15.3µM*.
